{
  "source": "PubChem BioAssay (EPA / NIEHS)",
  "note": "Several values for one entry are separate records, joined by “and”; a condition that tells them apart may be missing. Equal values may be shown once. Inconclusive results are not listed. Activity calls are given as the source filed them. How the source made its calls: active means hit-call score of the fitted dose curve at least 0.9, where 1 is the maximum; inconclusive means response in the unintended direction; inactive means score below 0.9.",
  "data": [
    {"biological_target": "Mitogen-activated protein kinase 3 (Homo sapiens) (UniProt P27361)", "sequence (P27361 whole entry, looked up)": "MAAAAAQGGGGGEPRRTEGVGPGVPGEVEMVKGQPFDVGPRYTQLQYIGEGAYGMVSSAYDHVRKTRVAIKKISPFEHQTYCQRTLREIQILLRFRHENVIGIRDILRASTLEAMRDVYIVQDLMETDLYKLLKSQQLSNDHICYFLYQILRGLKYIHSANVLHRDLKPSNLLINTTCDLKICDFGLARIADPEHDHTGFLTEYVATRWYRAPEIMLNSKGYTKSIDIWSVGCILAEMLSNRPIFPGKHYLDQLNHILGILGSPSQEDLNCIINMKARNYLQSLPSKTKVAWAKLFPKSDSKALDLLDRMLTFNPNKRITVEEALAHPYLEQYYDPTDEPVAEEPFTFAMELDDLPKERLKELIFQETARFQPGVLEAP", "experiment": "NVS_ENZ_hMAPK3: NovaScreen (NVS) Enzymatic Assay for human Mitogen-Activated Protein Kinase 3 (MAPK 3) (AID 2283177)", "summary_of_the_method": "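Cell-free enzymatic assay with recombinant protein and specific substrate; fluorescence and electrophoretic mobility shift read-out 1 h after dosing. Primary screen duplicate at 25 uM; actives then run in concentration-response up to 50 uM, loss of signal versus DMSO.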", "values": [
      {"smiles": "COc1cc(C(=O)NC2CCN(C)CC2)ccc1Nc1ncc2c(n1)N(C1CCCC1)CC(F)(F)C(=O)N2C", "outcome": "inactive"},
      {"smiles": "CC(C)(C)c1csc(-c2cc3cc(OCc4ccccc4CC(=O)O)ccc3o2)n1", "outcome": "inactive"},
      {"smiles": "CCCC(=O)OCCC(C)C", "outcome": "inactive"},
      {"smiles": "c1ccc2ccccc2c1", "outcome": "inactive"},
      {"smiles": "CC/C(=C(/CC)c1ccc(O)cc1)c1ccc(O)cc1", "outcome": "inactive"},
      {"smiles": "O=CCCCC=O", "outcome": "inactive"}
    ]},
    {"biological_target": "human MAP Kinase-Activated Protein Kinase 2 (MAPKAPK2), MAPKAPK2 (gene 9261) (UniProt P49137)", "sequence (P49137 whole entry, looked up)": "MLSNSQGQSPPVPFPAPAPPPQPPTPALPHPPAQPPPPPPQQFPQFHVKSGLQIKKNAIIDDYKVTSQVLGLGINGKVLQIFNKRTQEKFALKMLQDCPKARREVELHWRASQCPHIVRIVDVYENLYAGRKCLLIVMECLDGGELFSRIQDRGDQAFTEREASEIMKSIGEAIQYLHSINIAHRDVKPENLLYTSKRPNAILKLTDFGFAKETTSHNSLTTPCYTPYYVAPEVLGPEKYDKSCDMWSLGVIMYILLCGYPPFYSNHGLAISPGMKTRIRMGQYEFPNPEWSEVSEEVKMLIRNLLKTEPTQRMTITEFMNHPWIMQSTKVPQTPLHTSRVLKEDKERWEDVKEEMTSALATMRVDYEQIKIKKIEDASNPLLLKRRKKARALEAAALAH", "experiment": "NVS_ENZ_hMAPKAPK2: NovaScreen (NVS) Enzymatic Assay for human MAP Kinase-Activated Protein Kinase 2 (MAPKAPK2) (AID 2283178)", "summary_of_the_method": "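Cell-free recombinant human MAPKAPK2 activity measured by fluorescence with electrophoretic mobility shift separation of substrate and product, 1 hr after dosing. Loss of signal versus DMSO; primary screen at 25 uM, concentration-response up to 50 uM.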", "values": [
      {"smiles": "CCCCCCCCOC(=O)c1cc(O)c(O)c(O)c1", "outcome": "inactive"},
      {"smiles": "Cc1cc2c(cc1C(F)(F)F)N(C(=O)Nc1ccc(Oc3cccnc3C)nc1)CC2", "outcome": "inactive"},
      {"smiles": "Cc1oc2c(NC(=O)c3c(Cl)cccc3Cl)cccc2c1C(C)(C)O", "outcome": "inactive"},
      {"smiles": "CN1C(=O)N(c2ccccc2Br)Cc2cnc(Nc3ccc4c(c3)OCC(CO)O4)nc21", "note": "(centres undefined)", "outcome": "inactive"}
    ]},
    {"biological_target": "human Matrix Metalloproteinase-2 (MMP2), MMP2 (gene 4313) (UniProt P08253)", "sequence (P08253 whole entry, looked up)": "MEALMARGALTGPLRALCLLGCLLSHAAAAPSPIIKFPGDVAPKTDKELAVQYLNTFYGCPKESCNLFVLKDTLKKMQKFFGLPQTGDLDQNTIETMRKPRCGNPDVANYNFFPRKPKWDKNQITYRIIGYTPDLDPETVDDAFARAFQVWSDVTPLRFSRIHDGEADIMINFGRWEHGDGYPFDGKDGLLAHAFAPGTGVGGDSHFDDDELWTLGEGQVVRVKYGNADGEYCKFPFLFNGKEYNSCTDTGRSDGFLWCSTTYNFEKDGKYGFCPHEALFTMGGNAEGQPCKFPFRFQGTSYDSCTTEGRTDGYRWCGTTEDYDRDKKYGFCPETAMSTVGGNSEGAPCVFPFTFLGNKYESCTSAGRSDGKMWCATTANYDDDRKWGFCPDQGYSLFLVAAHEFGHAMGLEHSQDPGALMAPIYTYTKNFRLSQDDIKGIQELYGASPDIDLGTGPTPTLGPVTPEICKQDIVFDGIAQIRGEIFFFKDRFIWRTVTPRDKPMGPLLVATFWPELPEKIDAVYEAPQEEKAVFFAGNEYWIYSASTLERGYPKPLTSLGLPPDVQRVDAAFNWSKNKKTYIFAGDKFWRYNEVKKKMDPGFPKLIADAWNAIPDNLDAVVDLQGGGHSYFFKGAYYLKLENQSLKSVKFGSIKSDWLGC", "experiment": "NVS_ENZ_hMMP2: NovaScreen (NVS) Enzymatic Assay for human Matrix Metalloproteinase-2 (MMP2) (AID 2283184)", "summary_of_the_method": "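Cell-free recombinant MMP2 activity with a fluorescent substrate, read 1 h after dosing. Primary screen in duplicate at 25 uM; actives then run in concentration series; loss of signal fitted versus DMSO.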", "values": [
      {"smiles": "CCCCCCCCOC(=O)c1cc(O)c(O)c(O)c1", "AC50": "1.47 µM (active)"},
      {"smiles": "CC/C(=C(/CC)c1ccc(O)cc1)c1ccc(O)cc1", "outcome": "inactive"},
      {"smiles": "CCN(Cc1cccc(S(=O)(=O)O)c1)c1ccc(C(=C2C=CC(=[N+](CC)Cc3cccc(S(=O)(=O)O)c3)C=C2)c2ccccc2S(=O)(=O)[O-])cc1", "AC50": "10.3 µM (active)"}
    ]},
    {"biological_target": "human Matrix Metalloproteinase-3 (MMP3), MMP3 (gene 4314) (UniProt P08254)", "sequence (P08254 whole entry, looked up)": "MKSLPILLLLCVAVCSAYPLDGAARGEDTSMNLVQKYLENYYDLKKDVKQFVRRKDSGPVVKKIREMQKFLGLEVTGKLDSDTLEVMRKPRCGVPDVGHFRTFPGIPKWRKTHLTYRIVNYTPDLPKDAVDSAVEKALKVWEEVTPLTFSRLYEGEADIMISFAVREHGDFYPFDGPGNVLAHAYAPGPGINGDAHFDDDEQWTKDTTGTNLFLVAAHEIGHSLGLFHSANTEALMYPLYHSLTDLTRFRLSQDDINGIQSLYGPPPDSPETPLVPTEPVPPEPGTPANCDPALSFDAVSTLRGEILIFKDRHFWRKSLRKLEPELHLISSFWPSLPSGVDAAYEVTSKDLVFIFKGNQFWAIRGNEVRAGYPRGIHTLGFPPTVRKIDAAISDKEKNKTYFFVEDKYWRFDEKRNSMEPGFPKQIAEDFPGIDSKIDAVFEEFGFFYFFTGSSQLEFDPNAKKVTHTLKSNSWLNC", "experiment": "NVS_ENZ_hMMP3: NovaScreen (NVS) Enzymatic Assay for human Matrix Metalloproteinase-3 (MMP3) (AID 2283185)", "summary_of_the_method": "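Cell-free recombinant human MMP3 activity, fluorescence intensity read 1 h after dosing. Primary screen duplicate at 25 uM, actives retested in concentration series; loss of signal vs DMSO baseline.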", "values": [
      {"smiles": "CCCCCCCCOC(=O)c1cc(O)c(O)c(O)c1", "AC50": "5.82 µM (active)"},
      {"smiles": "CN1C(=O)N(c2ccccc2Br)Cc2cnc(Nc3ccc4c(c3)OCC(CO)O4)nc21", "note": "(centres undefined)", "outcome": "inactive"},
      {"smiles": "CCN(Cc1cccc(S(=O)(=O)O)c1)c1ccc(C(=C2C=CC(=[N+](CC)Cc3cccc(S(=O)(=O)O)c3)C=C2)c2ccccc2S(=O)(=O)[O-])cc1", "AC50": "16.1 µM (active)"},
      {"smiles": "O=C(O)Cc1cc(I)c(Oc2ccc(O)c(I)c2)c(I)c1", "outcome": "inactive"},
      {"smiles": "O=C1O[C@H]([C@@H](O)CO)C(O)=C1O", "outcome": "inactive"}
    ]},
    {"biological_target": "human Mitogen- and Stress-activated Protein Kinase-1 (Msk1), RPS6KA5 (gene 9252) (UniProt O75582)", "sequence (O75582 whole entry, looked up)": "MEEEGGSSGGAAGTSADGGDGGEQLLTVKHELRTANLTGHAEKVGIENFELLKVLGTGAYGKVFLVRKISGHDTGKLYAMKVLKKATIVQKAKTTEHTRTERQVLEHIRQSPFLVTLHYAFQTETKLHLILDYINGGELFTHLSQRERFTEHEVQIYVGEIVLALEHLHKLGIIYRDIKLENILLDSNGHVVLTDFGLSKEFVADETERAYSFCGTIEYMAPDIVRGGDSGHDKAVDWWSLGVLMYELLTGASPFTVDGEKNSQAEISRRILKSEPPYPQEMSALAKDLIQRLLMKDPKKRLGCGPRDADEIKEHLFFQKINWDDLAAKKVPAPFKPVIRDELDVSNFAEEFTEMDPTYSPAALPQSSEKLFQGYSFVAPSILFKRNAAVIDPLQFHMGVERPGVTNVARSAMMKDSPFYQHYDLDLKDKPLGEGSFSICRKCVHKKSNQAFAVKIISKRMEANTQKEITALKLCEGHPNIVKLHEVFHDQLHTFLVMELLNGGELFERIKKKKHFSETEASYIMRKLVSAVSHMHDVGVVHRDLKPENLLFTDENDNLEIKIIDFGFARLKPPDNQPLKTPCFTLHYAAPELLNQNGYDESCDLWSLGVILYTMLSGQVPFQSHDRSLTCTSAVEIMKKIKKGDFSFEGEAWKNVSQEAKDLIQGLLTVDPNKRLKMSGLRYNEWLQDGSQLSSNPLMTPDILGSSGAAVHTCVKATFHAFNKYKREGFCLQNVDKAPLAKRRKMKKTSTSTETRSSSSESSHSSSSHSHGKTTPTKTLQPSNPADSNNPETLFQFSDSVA", "experiment": "NVS_ENZ_hMsk1: NovaScreen (NVS) Enzymatic Assay for human Mitogen- and Stress-activated Protein Kinase-1 (Msk1) (AID 2283187)", "method": "(§1) NVS_ENZ_hMsk1 is a biochemical, single-readout assay that uses extracted gene-proteins in a cell-free assay. Measurements were taken 1 hour after chemical dosing in a 384-well plate.NVS_ENZ_hMsk1 is one of one assay component(s) measured or calculated from the NVS_ENZ_hMsk1 assay. It is designed to make measurements of enzyme activity, a form of enzyme reporter, as detected with fluorescence intensity signals by Fluorescence and electrophoretic mobility shift technology.Data from the assay component NVS_ENZ_hMsk1 was analyzed into 1 assay endpoint. This assay endpoint, NVS_ENZ_hMsk1, was analyzed in the positive analysis fitting direction relative to DMSO as the negative control and baseline of activity. Using a type of enzyme reporter, loss-of-signal activity can be used to understand changes in the enzymatic activity as they relate to the gene RPS6KA5. Furthermore, this assay endpoint can be referred to as a primary readout, because this assay has produced multiple assay endpoints where this one serves a enzymatic activity function. To generalize the intended target to other relatable targets, this assay endpoint is annotated to the kinase intended target family, where the subfamily is serine/threonine kinase.\nBinding assays used specific radioligands (tritiated, iodinated) with non-radioactive competitive displacement ligands in agonist or antagonist protocols (as indicated) and various reference compounds and inhibitors to titrate specific binding to receptors and transporters. Most enzyme assays (CYPs, kinases, phosphatases, proteases, HDACs) used recombinant protein and specific substrates (fluorescence mostly, some colorimetric and radioactive) and inhibitors, followed by a biochemical separation of substrate and product. All assays for the biochemical HTS were initially run in duplicate at a single concentration (10 uM for CYP450 assays and 25 uM for all others). […]", "values": [
      {"smiles": "O=C(O)c1ccccc1C(=O)OCc1ccccc1", "outcome": "inactive"},
      {"smiles": "c1ccc2ccccc2c1", "outcome": "inactive"},
      {"smiles": "CCN(CC)C(=O)c1cc(S(=O)(=O)Cc2ccccc2)c(N2CCC(c3ccccc3)CC2)cc1N(CC)CCN(C)C", "outcome": "inactive"}
    ]},
    {"biological_target": "human Phosphodiesterase 4A1 (PDE4A1), PDE4A (gene 5141) (UniProt P27815)", "experiment": "NVS_ENZ_hPDE4A1: NovaScreen (NVS) Enzymatic Assay for human Phosphodiesterase 4A1 (PDE4A1) (AID 2283191)", "method": "as §1, with “NVS_ENZ_hPDE4A1” for “NVS_ENZ_hMsk1”, “plate.NVS_ENZ_hPDE4A1” for “plate.NVS_ENZ_hMsk1”, “NVS_ENZ_hPDE4A1,” for “NVS_ENZ_hMsk1,”, “PDE4A.” for “RPS6KA5.”, “esterase” for “kinase”, “phosphodiesterase.” for “serine/threonine kinase.”\nBinding assays used specific radioligands (tritiated, iodinated) with non-radioactive competitive displacement ligands in agonist or antagonist protocols (as indicated) and various reference compounds and inhibitors to titrate specific binding to receptors and transporters. Most enzyme assays (CYPs, kinases, phosphatases, proteases, HDACs) used recombinant protein and specific substrates (fluorescence mostly, some colorimetric and radioactive) and inhibitors, followed by a biochemical separation of substrate and product. All assays for the biochemical HTS were initially run in duplicate at a single concentration (10 uM for CYP450 assays and 25 uM for all others). Assay-chemical combinations meeting a pre-defined threshold (e.g., 30% inhibition and other criteria defined below) were then run in singleton concentration-response format with maximum concentration of 20 uM for CYPs and 50 uM for all others. Each assay was run with positive and negative controls, and concurrent controls on every plate. The follow-up (secondary) screen tested active chemical-pairs in concentration series, as well as a few additional assays not tested in the primary screen, some selected negative inactives, and several cases re-run in the concentration series for confirmatory purposes.", "values": [
      {"smiles": "COc1cc(C(=O)NC2CCN(C)CC2)ccc1Nc1ncc2c(n1)N(C1CCCC1)CC(F)(F)C(=O)N2C", "AC50": "9.1 µM (active)"},
      {"smiles": "CC/C(=C(/CC)c1ccc(O)cc1)c1ccc(O)cc1", "outcome": "inactive"},
      {"smiles": "CN1C(=O)N(c2ccccc2Br)Cc2cnc(Nc3ccc4c(c3)OCC(CO)O4)nc21", "note": "(centres undefined)", "AC50": "6.38 µM (active)"},
      {"smiles": "CCN(CC)C(=O)c1cc(S(=O)(=O)Cc2ccccc2)c(N2CCC(c3ccccc3)CC2)cc1N(CC)CCN(C)C", "AC50": "9.38 µM (active)"},
      {"smiles": "Clc1cc(Cl)c2c(c1)N=C1CCCCCN1C2", "outcome": "inactive"}
    ]},
    {"biological_target": "human Phosphodiesterase 5 (PDE5), PDE5A (gene 8654) (UniProt O76074)", "experiment": "NVS_ENZ_hPDE5: NovaScreen (NVS) Enzymatic Assay for human Phosphodiesterase 5 (PDE5) (AID 2283194)", "summary_of_the_method": "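Recombinant human PDE5 with specific substrate, read 1 h after dosing by fluorescence with electrophoretic mobility-shift separation of substrate and product. Initial single-concentration duplicate screen at 25 uM, actives followed in concentration series; loss of activity versus DMSO.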", "values": [
      {"smiles": "COc1cc(C(=O)NC2CCN(C)CC2)ccc1Nc1ncc2c(n1)N(C1CCCC1)CC(F)(F)C(=O)N2C", "AC50": "3.76 nM (active)"},
      {"smiles": "CC(C)(C)c1csc(-c2cc3cc(OCc4ccccc4CC(=O)O)ccc3o2)n1", "outcome": "inactive"},
      {"smiles": "CC/C(=C(/CC)c1ccc(O)cc1)c1ccc(O)cc1", "outcome": "inactive"},
      {"smiles": "CCN(CC)C(=O)c1cc(S(=O)(=O)Cc2ccccc2)c(N2CCC(c3ccccc3)CC2)cc1N(CC)CCN(C)C", "outcome": "inactive"},
      {"smiles": "Clc1cc(Cl)c2c(c1)N=C1CCCCCN1C2", "outcome": "inactive"}
    ]},
    {"biological_target": "human Phosphodiesterase 10 (PDE10), PDE10A (gene 10846) (UniProt Q9Y233)", "sequence (Q9Y233 whole entry, looked up)": "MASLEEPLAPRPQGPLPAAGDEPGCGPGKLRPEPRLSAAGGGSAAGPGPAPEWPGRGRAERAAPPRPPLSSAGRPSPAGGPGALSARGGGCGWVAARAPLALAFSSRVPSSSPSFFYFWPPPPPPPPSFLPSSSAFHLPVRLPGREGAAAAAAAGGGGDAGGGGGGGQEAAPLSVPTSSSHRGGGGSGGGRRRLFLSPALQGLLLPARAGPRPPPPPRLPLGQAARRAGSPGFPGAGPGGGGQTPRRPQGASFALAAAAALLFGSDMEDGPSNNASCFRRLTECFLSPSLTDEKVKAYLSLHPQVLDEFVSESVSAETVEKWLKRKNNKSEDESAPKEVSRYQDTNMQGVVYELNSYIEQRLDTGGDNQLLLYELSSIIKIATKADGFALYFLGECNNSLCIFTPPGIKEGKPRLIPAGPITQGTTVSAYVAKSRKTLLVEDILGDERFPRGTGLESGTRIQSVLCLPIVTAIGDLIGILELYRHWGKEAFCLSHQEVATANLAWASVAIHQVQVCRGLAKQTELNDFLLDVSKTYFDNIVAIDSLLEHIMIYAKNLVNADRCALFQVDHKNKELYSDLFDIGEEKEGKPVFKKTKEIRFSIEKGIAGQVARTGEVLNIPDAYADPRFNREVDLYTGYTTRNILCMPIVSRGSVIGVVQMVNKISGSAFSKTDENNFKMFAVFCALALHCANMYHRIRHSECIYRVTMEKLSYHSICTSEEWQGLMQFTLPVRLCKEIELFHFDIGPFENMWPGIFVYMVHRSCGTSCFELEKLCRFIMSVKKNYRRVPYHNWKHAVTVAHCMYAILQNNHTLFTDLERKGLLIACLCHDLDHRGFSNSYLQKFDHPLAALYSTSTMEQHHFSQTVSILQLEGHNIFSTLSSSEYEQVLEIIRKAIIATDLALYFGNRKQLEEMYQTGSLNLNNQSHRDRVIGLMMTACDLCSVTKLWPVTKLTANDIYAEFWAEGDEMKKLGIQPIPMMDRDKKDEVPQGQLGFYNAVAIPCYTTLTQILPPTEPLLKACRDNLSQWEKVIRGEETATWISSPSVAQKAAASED", "experiment": "NVS_ENZ_hPDE10: NovaScreen (NVS) Enzymatic Assay for human Phosphodiesterase 10 (PDE10) (AID 2283195)", "summary_of_the_method": "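Recombinant human PDE10 with fluorescent substrate, 1 h, product separated by electrophoretic mobility shift. Loss of enzyme activity fitted against DMSO; initial screen 25 uM in duplicate, actives run to 50 uM maximum.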", "values": [
      {"smiles": "COc1cc(C(=O)NC2CCN(C)CC2)ccc1Nc1ncc2c(n1)N(C1CCCC1)CC(F)(F)C(=O)N2C", "AC50": "3.76 µM (active)"},
      {"smiles": "CN1C(=O)N(c2ccccc2Br)Cc2cnc(Nc3ccc4c(c3)OCC(CO)O4)nc21", "note": "(centres undefined)", "AC50": "1.09 µM (active)"},
      {"smiles": "CCN(CC)C(=O)c1cc(S(=O)(=O)Cc2ccccc2)c(N2CCC(c3ccccc3)CC2)cc1N(CC)CCN(C)C", "AC50": "16 µM (active)"},
      {"smiles": "O=C(O)Cc1cc(I)c(Oc2ccc(O)c(I)c2)c(I)c1", "AC50": "3.32 µM (active)"}
    ]},
    {"biological_target": "human Phosphoinositide 3-kinase alpha (PI3Ka), PIK3CA (gene 5290) (UniProt P42336)", "sequence (P42336 whole entry, looked up)": "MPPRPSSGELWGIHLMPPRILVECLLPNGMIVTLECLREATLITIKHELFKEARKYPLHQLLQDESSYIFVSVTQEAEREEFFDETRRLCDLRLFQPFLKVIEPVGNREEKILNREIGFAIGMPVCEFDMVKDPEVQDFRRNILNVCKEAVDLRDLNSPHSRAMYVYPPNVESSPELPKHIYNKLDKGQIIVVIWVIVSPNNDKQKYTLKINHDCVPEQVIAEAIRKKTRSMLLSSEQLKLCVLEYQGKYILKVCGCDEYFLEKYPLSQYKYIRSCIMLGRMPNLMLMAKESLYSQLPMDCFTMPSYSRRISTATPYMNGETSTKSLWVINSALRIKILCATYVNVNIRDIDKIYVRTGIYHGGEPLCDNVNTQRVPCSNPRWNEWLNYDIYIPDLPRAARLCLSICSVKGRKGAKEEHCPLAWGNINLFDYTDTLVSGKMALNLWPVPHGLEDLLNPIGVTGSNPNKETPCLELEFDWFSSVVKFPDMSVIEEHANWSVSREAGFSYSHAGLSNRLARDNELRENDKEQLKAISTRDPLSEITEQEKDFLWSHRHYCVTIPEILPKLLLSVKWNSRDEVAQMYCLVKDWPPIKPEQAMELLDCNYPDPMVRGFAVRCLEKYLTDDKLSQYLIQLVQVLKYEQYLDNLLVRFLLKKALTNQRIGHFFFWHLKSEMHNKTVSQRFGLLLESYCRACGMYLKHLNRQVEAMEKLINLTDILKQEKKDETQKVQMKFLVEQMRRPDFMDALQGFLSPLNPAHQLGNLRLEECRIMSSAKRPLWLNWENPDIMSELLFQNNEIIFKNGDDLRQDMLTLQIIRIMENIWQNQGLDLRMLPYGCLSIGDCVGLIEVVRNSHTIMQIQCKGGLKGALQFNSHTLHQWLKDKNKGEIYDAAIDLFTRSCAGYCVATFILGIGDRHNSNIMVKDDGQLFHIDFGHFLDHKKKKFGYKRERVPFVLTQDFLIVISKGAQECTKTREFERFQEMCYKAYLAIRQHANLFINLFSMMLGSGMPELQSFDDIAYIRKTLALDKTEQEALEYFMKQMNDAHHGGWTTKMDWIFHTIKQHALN", "experiment": "NVS_ENZ_hPI3Ka: NovaScreen (NVS) Enzymatic Assay for human Phosphoinositide 3-kinase alpha (PI3Ka) (AID 2283196)", "summary_of_the_method": "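Duplicate single-point screen (25 uM), then singleton dose-response (max 50 uM) for compounds meeting the threshold. Cell-free kinase reaction, 1 h; fluorescent mobility-shift readout.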", "values": [
      {"smiles": "CCCCCCCCOC(=O)c1cc(O)c(O)c(O)c1", "outcome": "inactive"},
      {"smiles": "CCCCCCCCN(C)CCCCCCCC", "outcome": "inactive"},
      {"smiles": "CC/C(=C(/CC)c1ccc(O)cc1)c1ccc(O)cc1", "AC50": "40 µM (active) and 17.3 µM (active) and 27.8 µM (active)"},
      {"smiles": "O=C1O[C@H]([C@@H](O)CO)C(O)=C1O", "outcome": "inactive"}
    ]}
  ]
}
